In all, about 200,000 compounds went through this assay and about 18,000 (9%) were called active. The sample holds actives, similar compounds and a random draw of the others, so the mix is not that of the screen. Cut-off read from the data, not from the text of the source: active = inhibition above about 50%; inactive = the rest. Where a SMILES comes first, the peptide text is derived from it. The star is where a group is joined. OPac = O=C(CO*)c1ccccc1; Bz = O=C(c1ccccc1)*

The nature of this assay: Leishmania major promastigote growth inhibition, primary screen (AID 1063).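 Note: promastigotes grown with compound for 44 hours at 28 °C.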 The settings on record: Leishmania major promastigotes, resazurin fluorescence viability; at 10 µM; stronger effect = higher value.
Consider `O=C(CNC(=O)c1ccccc1)NCC(=O)OCC(=O)c1ccccc1` (Bz-Gly-Gly-OPac), for which the inhibition – broadly, the drop in the measured response relative to a control, in per cent – was -9.69% (inactive). Turning to `CS(=O)(=O)N(Cc1ccc(Cl)cc1)c1ccc(C(=O)NCCSCc2ccco2)cc1`, the inhibition was 53.3% (active). With `CCCC/S(C)=N/S(=O)(=O)c1ccc(C)cc1` (stereo not given) the figure was -10.2% (inactive); with `COC(=O)c1ccc(/C=N/OCC(=O)Nc2cc(F)ccc2F)cc1`, 6.63% (inactive). As for `CSc1ccc(C(=O)C2CCCN(C(=O)c3ccc(C)nc3)C2)cc1` (stereo not given), the inhibition is -4.42% (inactive). For `Cc1nnc(SCC(=O)NNC(=O)c2ccc(Cl)cc2)n1CC1CCCO1` (stereo not given), the inhibition was -2.51% (inactive). As to `Cc1cc(NC(=O)CCC2COc3ccccc3O2)no1` (stereo not given), the inhibition is -5.57% (inactive). With `Cc1nc2nc[nH]n2c(=O)c1C/C=C/c1ccccc1` the figure was -0.45% (inactive); with `Cc1noc(/C=C/c2ccco2)c1S(=O)(=O)N1CCC(C(=O)N2CCc3ccccc32)CC1`, 66.6% (active); with `O=C(Nc1cn(-c2ccccc2)nc1-c1ccccc1)c1ccccc1`, 82.8% (active). With `C=CCNc1nnc(SCC(=O)N2CCCCC2)c2ccccc12`, the inhibition is 54.3% (active). With `Cc1ccc(S(=O)(=O)NC(C(=O)N2CCOCCOCCOCCOCC2)c2ccccc2)cc1` (stereo not given) the figure was -7.01% (inactive); with `O=C(c1cccc(C(=O)N2CCN(c3ccc(F)cc3)CC2)c1)N1CCN(c2ccc(F)cc2)CC1`, -10.6% (inactive); with `CC[N+]1(CC)CC2=Cc3ccccc3CC2C1` (stereo not given), -4.49% (inactive). As for `CCCCCOC(=O)C1=C(C)Nc2nnnn2C1c1ccc(OC)c(OC)c1OC` (stereo not given), the figure is 92.7% (active); as for `CC(=O)Nc1ccc(OCCC[n+]2cccc(C(=O)[O-])c2)cc1`, 0.17% (inactive). On to `CCOc1ccc2nc(NCCNC(=O)C(C)(C)C)c(C)cc2c1`, for which the inhibition was 5.84% (inactive).

Turning to `CCOc1ccc(NC(=S)N2CCC(N(C)CC3CCCO3)CC2)cc1` (stereo not given), the inhibition was 96.2% (active). With `Cc1ccc(/C=N/NC(=O)COc2ccccc2-c2ccccc2)cc1` the figure was 4.74% (inactive); with `CCOc1cccc(/C=N/N2C(=O)CSC2=S)c1O`, 2.44% (inactive); with `C=CCn1c(-c2sc(-c3ccccc3)nc2C)n[nH]c1=S`, -5.29% (inactive). As for `N#Cc1c(NC(=O)CCCl)sc2c1CCCCC2`, the figure is -0.81% (inactive); as for `CN1CCN(C(=O)C2=C[C@H](c3ccc4c(c3)OCO4)C[C@H](OCc3ccc(CO)cc3)O2)CC1`, 5.67% (inactive); as for `CCN1CCN(C(=O)c2ccccc2N(C)S(=O)(=O)c2ccc(C)cc2)CC1`, -0.79% (inactive).

Turning to `Cc1nc(N2CCOCC2)c2c(C)c(C(=O)Nc3ccc(C(F)(F)F)cc3)sc2n1`, the inhibition was 58.7% (active). Turning to `Cc1ccccc1CSc1nnc(-c2ccccc2)c(=O)[nH]1`, the inhibition was -8.07% (inactive). With `CN(CC(=O)NC1CCCC1)S(=O)(=O)c1cnc[nH]1` the figure was -0.93% (inactive); with `O=C(c1ccccc1-c1ccccc1)N1CCOCC1`, 1.25% (inactive). `CCOC(=O)C1=C(CC)OC(N)=C(C#N)C1c1ccc(F)cc1F` (stereo not given): the inhibition was 11.4% (inactive). As for `O=C(CN1CCN(C2CCCCC2)CC1)Nc1ccccc1N1CCCCC1`, the figure is 10.2% (inactive); as for `COc1ccc(C)cc1NC(=O)CSc1nnc(CC(=O)Nc2ccccc2F)n1C`, -0.88% (inactive); as for `COc1cc(/C=N/NC(=S)Nc2cccnc2)cc(OC)c1O`, -1.76% (inactive).

Take `COc1cccc(C(=O)N2CCCC(CCC(=O)NCc3ccc(F)c(F)c3)C2)c1` (stereo not given): the inhibition was 6.37% (inactive).

As for `O=C(CN1C(=O)CC(c2ccccc2)S(=O)(=O)c2ccccc21)NC1CCCC1` (stereo not given), the inhibition is 5.62% (inactive). With `CCc1ccc(-n2c(SCc3cc(=O)n4cc(Br)ccc4n3)nc3[nH]ncc3c2=O)cc1` the figure was 56.9% (active). As for `COc1cc(OC)cc(-c2nc3nc(C)c(CCC(=O)NCc4ccco4)c(C)n3n2)c1`, the inhibition was 2% (inactive). As for `COc1cc(/C=N\Nc2ccc([N+](=O)[O-])cn2)ccc1OCC(=O)O`, the figure is 4.37% (inactive); as for `COc1ccccc1-c1nc(SC)n[nH]1`, -6.03% (inactive); as for `C/C(N)=C(/C#N)C(=O)COC(=O)C1CCN(C(=O)c2ccc(Cl)cc2)CC1`, -2.84% (inactive). Consider `Cc1ccc(-c2csc(NC(=O)c3cnccn3)n2)cc1C`, for which the inhibition is -7.05% (inactive). As for `COCCNC(=S)N(Cc1cccnc1)Cc1ccc(OC)c(OC)c1`, the inhibition is 1.16% (inactive). Turning to `O=C(Nc1ccc2oc(-c3ccccc3F)nc2c1)c1ccco1`, the inhibition is 9.45% (inactive).

As to `CCN(CC)CCN(C(=O)c1cccc([N+](=O)[O-])c1)c1nc2ccc(OC)cc2s1`, the inhibition was 1.41% (inactive). As for `N#CC1(C#N)C(C(=O)C23CC4CC(CC(C4)C2)C3)C12CCOCC2` (stereo not given), the inhibition was 4.33% (inactive). As for `CCC1CCCCN1C(=O)CSc1nc(C)cc(C)n1` (stereo not given), the figure is 11.3% (inactive). `COc1ccc(NC(C)=O)cc1NC(=O)CN1CCN(c2ccccn2)CC1`: the inhibition is -3.06% (inactive). As for `O=C(COc1ccc(Br)cc1F)NC1CCN(Cc2ccccc2)CC1`, the inhibition is 93.2% (active).

For the molecule `O=C(CN1CCN(S(=O)(=O)/C=C/c2ccccc2)CC1)Nc1ccc(N2CCOCC2)cc1`, the inhibition is 7.17% (inactive). As for `O=C(CSc1nn(-c2ccc(F)cc2)c(=S)s1)NC1CCS(=O)(=O)C1` (stereo not given), the figure is 2.16% (inactive); as for `COC(=O)c1ccc(-n2cnc3ccccc32)nc1`, 25% (inactive); as for `CCC(=O)N(Cc1cc2cc(OC)ccc2[nH]c1=O)c1ccccc1C`, 3.53% (inactive).

Take `COCCn1c(C)cc(C(=O)CSc2nc3ccccc3c(=O)n2C(C)COC)c1C` (stereo not given): the inhibition was 15.4% (inactive). For the molecule `Cc1ccc2c(=O)oc(N(C)C)nc2c1`, the inhibition was 7.03% (inactive). As for `O=C(NC1CCN(Cc2ccccc2)CC1)c1cc(Br)c(Br)[nH]1`, the figure is 60.3% (active); as for `O=C(Nc1nnc(-c2ccco2)o1)c1ccc(S(=O)(=O)N2CCOCC2)cc1`, 3.15% (inactive). With `Cc1cc(C)c(C#N)c(SCc2[nH]nc3c2C(c2ccccc2)C(C#N)=C(N)O3)n1` (stereo not given) the figure was 8.99% (inactive); with `CC(C)CC(CC(C)C)=NNC(=O)c1ccc(CSc2nncn2C)cc1`, -4.77% (inactive). As for `O=C(O)/C=C/C(=O)NNc1ccc([N+](=O)[O-])cc1`, the inhibition was -9.99% (inactive). For the molecule `Cc1c(CCOC(=O)CC23CC4CC(CC(C)(C4)C2)C3)sc[n+]1Cc1ccc([N+](=O)[O-])cc1`, the inhibition is 87.9% (active).

On to `COc1cc(OC)c(/C=N/NC(=O)c2ccc([N+](=O)[O-])cc2)cc1Br`, for which the inhibition is -7.92% (inactive).

As for `COc1ccc(CN(C)C(C)C(=O)NC2CCCc3ccccc32)cc1` (stereo not given), the inhibition was 10% (inactive). Consider `COc1ccc(C(=O)NNc2cc(C)nc(NNC(=O)c3ccc(OC)cc3)n2)cc1`, for which the inhibition is -8.08% (inactive).

In the case of `Cc1ccc(-c2cc(=O)c3ccc(F)cc3[nH]2)cc1`, the inhibition was 1.73% (inactive). On to `COCCN(CCOC)C(=S)Nc1ccccc1Cl`, for which the inhibition is -4.19% (inactive). Regarding `O=C(Nc1ccc2c(c1)C(=O)OC2)Nc1cccc2ccccc12`, the inhibition was -3.46% (inactive).

For the molecule `CCCNC(=O)c1ccc(Cl)c(Cl)c1`, the inhibition is -4.03% (inactive). As to `O=C(CCN1C(=O)c2ccccc2C1=O)Nc1cccc(F)c1`, the inhibition was 89.8% (active). With `O=[N+]([O-])c1ccccc1OCCCCN1CCCCC1`, the inhibition was 82.4% (active). With `CC(=O)c1ccc(N2CCN(CC(=O)Nc3ccccc3N3CCOCC3)CC2)cc1` the figure was 12.9% (inactive); with `O=C(O)CCCCCNc1ncnc2ccc(Br)cc12`, -1.72% (inactive). With `CCOC(=O)C1=C(C)NC(SC)=NC1c1ccccc1` (stereo not given) the figure was 8.85% (inactive); with `CCn1c(-c2cccnc2Cl)nc2cc(C)c(C)cc21`, 10% (inactive); with `O=C(Nc1ccc(N2C(=O)c3cccc4cccc(c34)C2=O)cc1)c1ccc(N2CCCCC2)c([N+](=O)[O-])c1`, 75% (active). With `COc1ccc(CN(C(=O)c2cccs2)c2nccs2)cc1OC` the figure was 0.69% (inactive).

`O=C(CSc1ccc(/C=N/NC(=O)c2cccc(F)c2)o1)Nc1ccccc1`: the inhibition is -5.63% (inactive).

With `O=C(O)c1ccc(NC(=O)c2cn(-c3ccccc3)nc2-c2ccc(Cl)cc2)cc1`, the inhibition is -2.74% (inactive). As for `Cc1ccc(C2NC(C(=O)O)CS2)cc1` (stereo not given), the figure is -9.29% (inactive); as for `O=C(CC1SC(=Nc2ccccc2F)N(CCN2CCOCC2)C1=O)Nc1ccc(F)cc1F` (stereo not given), 50.8% (active); as for `CC(C)c1csc(CN2CCC(CO)(Cc3ccccc3)CC2)n1`, 14.2% (inactive). With `Cc1ccccc1NC(=O)NNC(=O)OC(C)(C)C` the figure was -6.97% (inactive). With `COc1ccc(Cn2nnc3c(=O)[nH]c(C4CCN(C(=O)c5ccccc5Cl)CC4)nc32)cc1` the figure was -0.57% (inactive); with `COc1cc([N+](=O)[O-])ccc1NC(=S)N1CCN(c2ccccn2)CC1`, -4.39% (inactive).

In the case of `CSc1ccccc1NC(=O)CN(C)CC(=O)Nc1cccc(Br)c1`, the inhibition is 18.6% (inactive). With `O=C(CCCc1ccccc1)NCc1ccccc1`, the inhibition was -8% (inactive). As for `CC(CN1CCCCC1)OC(=O)c1ccccc1Cl` (stereo not given), the figure is -4.92% (inactive); as for `Cc1ccc(OCc2n[nH]c(=S)n2-c2ccccc2)cc1`, 0.68% (inactive). As for `COC(=O)c1ccc(Oc2nc(Nc3ccc(F)cc3)nc(N3CCCC3)n2)cc1`, the figure is 2.39% (inactive); as for `c1ccc(-c2nccc(-c3ccc(-n4cnc5ccccc54)cc3)n2)nc1`, 101% (active).

As for `CCN1CCN(C(C(=O)NC2CCCC2)c2cc3c(cc2[N+](=O)[O-])OCO3)CC1` (stereo not given), the inhibition was -2.85% (inactive). With `Cn1cc(CN2CCC(C(O)CCc3ccccc3)CC2)c(-c2ccccc2F)n1` (stereo not given), the inhibition was -2.53% (inactive). On to `Cc1ccc(-c2nn(-c3cccc(F)c3)cc2CNCCc2ccncc2)o1`, for which the inhibition is 56.8% (active). With `COc1c(C)cc(C(=O)C2CCCN(S(=O)(=O)c3c(C)noc3C)C2)cc1C` (stereo not given), the inhibition was 6.97% (inactive). With `CCOC(=O)c1cc(C#N)c(N2CCCCC2)nc1-c1ccccc1` the figure was 53.9% (active); with `CCOc1ccc(CN2CCN(Cc3ccon3)CC2CCO)cc1` (stereo not given), -5.47% (inactive).

Consider `O=C(COc1ccccc1)Nc1ccc(N2CCN(C(=O)c3cccs3)CC2)cc1`, for which the inhibition was -3.12% (inactive).

These data come from PubChem BioAssay AID1063 (University of Pittsburgh Molecular Library Screening Center, 2008).
